About 79,000 compounds went through this panel and 15% of them were active in at least one assay; those are over-represented in the sample as a whole. Unmarked numbers belong to inactive results. Calls of active or inactive are those of the source. No stated cut-off is given here; in the data, active means growth inhibition above about 70%; inactive means the rest.
Tests used:
[1] = NCI Yeast Anticancer Drug Screen. Data for the rad50 strain (AID 155);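 further: 0% = growth of vehicle-only cultures of the same strain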; settings: S. cerevisiae rad50 strain growth inhibition, hits give high values
Outline: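 Cells are treated with compound, grown, and their growth is then scored against vehicle-only cultures of the same repair-deficient yeast strain.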

[2] = NCI Yeast Anticancer Drug Screen. Data for the mec2-1 strain (AID 157); settings: S. cerevisiae mec2-1 strain, hits give high values
Outline: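 Growth inhibition is read against vehicle-treated controls after compound exposure of the mec2-1 yeast strain, which is defective in DNA damage repair or cell cycle control.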

[3] = NCI Yeast Anticancer Drug Screen. Data for the sgs1 mgt1 strain (AID 161);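 further: 0% = growth of cultures given vehicle only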; settings: S. cerevisiae sgs1 mgt1 strain, hits give high values
Outline: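 This yeast growth screen uses a strain with defined DNA-repair lesions; compound-treated growth is compared with vehicle-treated growth.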

[4] = NCI Yeast Anticancer Drug Screen. Data for the cln2 rad14 strain (AID 165);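 further: 0% = growth equal to vehicle treated cultures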; settings: S. cerevisiae cln2 rad14 strain, hits give high values
Outline: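 Growth inhibition, relative to vehicle-treated controls, is the read-out. The test organism is a yeast strain with defined genetic alterations, cln2 rad14.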

[5] = NCI Yeast Anticancer Drug Screen. Data for the bub3 strain (AID 167); settings: S. cerevisiae bub3 mutant strain, hits give high values
Outline: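 Part of a panel of yeast mutants defective in DNA damage repair or cell cycle regulation. Each strain is grown with compound, and inhibition is calculated relative to solvent-treated cultures.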

[6] = NCI Yeast Anticancer Drug Screen. Data for the mlh1 rad18 strain (AID 175); settings: S. cerevisiae mlh1 rad18 strain growth inhibition, hits give high values
Outline: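 Cells of a genetically altered yeast strain, deficient in DNA damage repair, were treated with compound. Their growth was then compared with that of vehicle-treated cultures to give inhibition.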

[7] = at 5.0 µM (retest, dose inferred, filed as 0.5)
[8] = at 50.0 µM (retest, dose inferred, filed as 5.0)

Structure (SMILES) | growth inhibition [1, 7] | growth inhibition [1, 8] | growth inhibition ([1]; at 50.0 µM) | growth inhibition [2, 7] | growth inhibition [2, 8] | growth inhibition ([2]; at 50.0 µM) | growth inhibition [3, 7] | growth inhibition [3, 8] | growth inhibition ([3]; at 50.0 µM) | growth inhibition [4, 7] | growth inhibition [4, 8] | growth inhibition ([4]; at 50.0 µM) | growth inhibition [5, 7] | growth inhibition [5, 8] | growth inhibition ([5]; at 50.0 µM) | growth inhibition [6, 7] | growth inhibition [6, 8] | growth inhibition ([6]; at 50.0 µM)
COc1ccc2nc(NC(=O)Nc3c(Cl)cccc3Cl)sc2c1 | 13% | 99% (active) | 98.4% (active) | -3% | 99% (active) | 99.3% (active) | 20% | 99% (active) | 99% (active) | 15% | 98% (active) | 97.6% (active) | 2% | 99% (active) | 98.7% (active) | 30% | 98% (active) | 98.3% (active)
Cc1nn(C)c2ccc3ccccc3c(=O)c12 | 9% | 66% | 88.5% (active) | -1% | 44% | 45% | 2% | 50% | 42.6% | 18% | 47% | 29.4% | -6% | 26% | 32.6% | 11% | 81% (active) | 76% (active)
Cc1nn(C(=O)c2ccccc2O)c2c1C(c1ccc(O)cc1O)SC(N)=N2 (configuration not stated) | -31% | 28% | 46% | -1% | 47% | 22.6% | -3% | 24% | 42.5% | 16% | 27% | 41% | 15% | 81% (active) | 71.7% (active) | -4% | 54% | 48.2%
COc1cc(C=O)c(Cl)cc1O | 2% | 21% | 55% | 1% | 43% | 67% | 1% | 47% | 90% (active) | -4% | 25% | 60.2% | -2% | 14% | 44.5% | 2% | 34% | 77.8% (active)
C[C@]12CC[C@@H]3c4ccc(O)cc4CC[C@H]3[C@@H]1CC[C@@H]2NCCCCCCO | 21% | 25% | 14.6% | 18% | 19% | 48.6% | 18% | 38% | 34.4% | 26% | 31% | -13.2% | 15% | 34% | -6.1% | 21% | 37% | -3.2%
CNc1nc(N)nc(N(C)c2ccc(Br)cc2)c1N=O | 22% | 71% (active) | 68.2% | 40% | 58% | 12.3% | 11% | 32% | 17.6% | 16% | 33% | -30.7% | 20% | 64% | 21.2% | 36% | 79% (active) | 43.9%
CN(C)c1ccc(C=Nc2cncc3ccccc23)cc1 | 0% | -11% | -55.6% | 5% | -9% | -18.6% | -3% | 10% | -12.8% | -20% | -6% | -39.5% | 3% | 4% | -6.05% | 7% | 4% | -7.35%
CC(C)(Cl)C(Cl)CC/C(CBr)=C(\Cl)CBr (configuration not stated) | 10% | 99% (active) | 73.5% (active) | 17% | 99% (active) | 92.3% (active) | -11% | 98% (active) | 92% (active) | 21% | 95% (active) | 90.2% (active) | 4% | 94% (active) | 92% (active) | 11% | 99% (active) | 4.4%
CC(C)c1ncc(-c2ccccc2)cc1-c1ccccc1 | -2% | 93% (active) | 95.7% (active) | -3% | 96% (active) | 97.5% (active) | -1% | 94% (active) | 97.7% (active) | 2% | 86% (active) | 78.8% (active) | 6% | 95% (active) | 98.5% (active) | -7% | 95% (active) | 96% (active)
[O-][n+]1c2c(cc3ccccc31)Cc1ccccc1-2 | 2% | 31% | 21.7% | 3% | 19% | 35% | -3% | 5% | -22.6% | 4% | 3% | 20.4% | 7% | 29% | 24.4% | 3% | 20% | 30.7%
C1CCC(CCNCCC2CCCCC2)CC1 | -1% | 99% (active) | 99% (active) | -15% | 99% (active) | 97.5% (active) | 25% | 99% (active) | 99% (active) | -15% | 99% (active) | 98.7% (active) | -8% | 99% (active) | 98.5% (active) | 8% | 99% (active) | 98.7% (active)
COC(=O)C1=C(C)NC(C)=C(C(=O)OC)C1c1ccc(/[N+]([O-])=C/c2ccccc2)cc1 | 4% | 43% | 85% (active) | 5% | 34% | 70.8% (active) | 13% | 25% | 96.4% (active) | -1% | 40% | 60.2% | 17% | 74% (active) | 78.8% (active) | -7% | 67% | 93.2% (active)
CCOC(=O)C(C=O)(C=O)c1ccccc1 | 6% | 42% | 71.5% (active) | 4% | 19% | 8.5% | 7% | 18% | 61% | 4% | 24% | 43.2% | -3% | 14% | -36.4% | -1% | 32% | 44.5%
Nc1ccc2oc(=O)c3ccccc3c2c1 | 18% | 94% (active) | 85.3% (active) | 7% | 69% | 36.6% | 10% | 85% (active) | 48% | 8% | 30% | 6.8% | -3% | 74% (active) | 33.1% | 22% | 94% (active) | 86.8% (active)
O=C1C(Cl)=C(NCCC2CCCN3CCCCC23)C(=O)c2ccccc21 (configuration not stated) | 13% | 48% | 65.3% | -8% | 54% | 53.4% | 10% | 55% | 79.5% (active) | 2% | 37% | 63.7% | 2% | 51% | 26.1% | 6% | 27% | 70.8% (active)
O=C(SC(O)c1ccc(Cl)cc1)c1ccccc1 (configuration not stated) | -7% | 58% | 79.8% (active) | -7% | 57% | 74.5% (active) | -3% | 68% | 85.3% (active) | -4% | 58% | 22.9% | -5% | 57% | 64.9% | -8% | 60% | 81.8% (active)
CN1CC[C@@H](c2ccccc2)[C@@H](O)C1 | 0% | -11% | 6.3% | 4% | -4% | 12% | 2% | -10% | 49.1% | -3% | -11% | -1.15% | 0% | -3% | 3.5% | -1% | -29% | 9.55%
Cc1ccc(OC/C=C/c2ccc(Cl)cc2)cc1 | -2% | 75% (active) | 77.2% (active) | 0% | 88% (active) | 53.1% | 16% | 91% (active) | 85.2% (active) | -2% | 84% (active) | 65% | 2% | 86% (active) | 67.4% | 5% | 90% (active) | 85.2% (active)
NCCNC[Si](c1ccccc1)(c1ccccc1)c1ccccc1 | -13% | 92% (active) | 7.6% | -3% | 92% (active) | -21.4% | -10% | 84% (active) | 8.2% | -4% | 96% (active) | 5.3% | -10% | 94% (active) | 17.6% | -12% | 87% (active) | 11.4%
